{"source": "the supplement of paper PMC10338343", "note": "± gives the standard deviation.", "data": [{"test_system": "EfPiwi piRISC loaded with L1MC piRNA (26 nt)", "test": "pre-steady-state target cleavage rate (min^-1); auxiliary factor: 500 nM Ephydatia muelleri Gtsf1; guide: L1MC piRNA 5'p-UAACUAAAUACUAUGCAAGCUGUAGG; MIWI and MILI are mouse PIWI proteins and EfPiwi is from a freshwater sponge; tags in brackets are library labels; higher = faster piRNA-guided slicing of the target", "description": "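Cleave-'n-Seq: a library of target RNAs (target site in constant flanks) at […] was incubated with 1 nM active freshwater sponge Ephydatia fluviatilis Piwi piRISC (synthetic 5'-monophosphorylated piRNA guide) with or without 500 nM EmGtsf1 at 33 °C for 1 min to 16 h. Uncleaved targets were sequenced and the pooled three trials fitted to a burst-and-steady-state model to give the pre-steady-state cleavage rate (min^-1). Sequence is the target site only. Fits with R² ≤ 0 are excluded.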", "values": [{"sequence": "UCCUGGAUCAGCUUGCUAUAGUAUUUAGUUA", "pre-steady-state target cleavage rate": "0.00528 ± 0.0019"}, {"sequence": "UCCUGCUACAGCUUGCAUAGUUUUUACAAA", "pre-steady-state target cleavage rate": "0.00339 ± 0.0026"}, {"sequence": "UCCUGCUACAGCUUGCAUAUUAUUUAGUUA", "pre-steady-state target cleavage rate": "0.0119 ± 0.0034"}, {"sequence": "UCCUCCUACAGCUUGGAUAGUAUUUACUUA", "pre-steady-state target cleavage rate": "0.00254 ± 0.0019"}, {"sequence": "UCCUGGAACAGCAUGGAUAGUAUUUAGUUA", "pre-steady-state target cleavage rate": "0.00527 ± 0.0017"}, {"sequence": "UCCUGCUACAGCUUGCAUAGUAAUUUGUUA", "pre-steady-state target cleavage rate": "0.00579 ± 0.002"}, {"sequence": "UCCUGGAUCAGCUUGCAUAGUAUCUUAGUUA", "pre-steady-state target cleavage rate": "0.0248 ± 0.0072"}, {"sequence": "UCCUGGAUCACGAUGCAUAGUAUUUAGUAA", "pre-steady-state target cleavage rate": "0.00397 ± 0.0033"}, {"sequence": "UCCUGGAUGUCGAACGUUAGUAUUAAGUAA", "pre-steady-state target cleavage rate": "< 0.0001"}, {"sequence": "UCCUGGAACAGCUUGCAUAGUAUUUAUUUA", "pre-steady-state target cleavage rate": "0.00534 ± 0.0034"}, {"sequence": "UCCUGCUACAGCUUGCAUAGGAUUUAGUUA", "pre-steady-state target cleavage rate": "0.00356 ± 0.001"}, {"sequence": "UCCUGGAUGUGCUUCCAUAGUAUUUAGUUA", "pre-steady-state target cleavage rate": "0.00277 ± 0.0019"}, {"sequence": "UCCUCCUACAGCUUGCAUAAUAUUUAGUUA", "pre-steady-state target cleavage rate": "0.00664 ± 0.0024"}, {"sequence": "UCCUCCAAGAGCUUGCAUAGUAUUUAGUUA", "pre-steady-state target cleavage rate": "0.0523 ± 0.014"}, {"sequence": "UCCUGGUACAGCUUGCAUAGUUAUUAGUAA", "pre-steady-state target cleavage rate": "0.00807 ± 0.0043"}, {"sequence": "UCCUGCUACAGCUUCCAUAGUAUUUAGUAA", "pre-steady-state target cleavage rate": "0.00255 ± 0.0016"}, {"sequence": "UCCUCGAACAGCUUGCAUAGUAUUUAGUUA", "pre-steady-state target cleavage rate": "0.198 ± 0.038"}, {"sequence": "UCCUCCUACAGCUUGGAUUGUAUUUAGUUA", "pre-steady-state target cleavage rate": "0.0225 ± 0.0082"}, {"sequence": "UCCUGGAUCAGCUUGCAUAGUAUUUUGAAA", "pre-steady-state target cleavage rate": "0.00318 ± 0.0016"}, {"sequence": "UCCUGGUUCUGCUUGCAUAGUAUUUAGUUA", "pre-steady-state target cleavage rate": "0.0355 ± 0.011"}, {"sequence": "UCCUGGAUCAGCUUGCAUAGUAUUUAAUUA", "pre-steady-state target cleavage rate": "0.00916 ± 0.0034"}, {"sequence": "UCCUGCUACAGCUUGCAUAGUUAUUAGUUA", "pre-steady-state target cleavage rate": "0.00354 ± 0.0022"}, {"sequence": "UCCUGGAUGAGCUUGCAUUGUAUUUAGUUA", "pre-steady-state target cleavage rate": "0.00376 ± 0.0029"}, {"sequence": "UCCUGGAUCAGCUUGCAUAGUAUUUAGAAA", "pre-steady-state target cleavage rate": "0.00346 ± 0.0016"}, {"sequence": "UCCUCCUACUCGUUGCAUAGUAUUUAGUUA", "pre-steady-state target cleavage rate": "0.101 ± 0.025"}, {"sequence": "UCCUGGUACACCUUGCAUAGUAUUUAGAAA", "pre-steady-state target cleavage rate": "0.0037 ± 0.0035"}, {"sequence": "UCCUGGAUCAGCAUGCAUAGUAUUUACAAA", "pre-steady-state target cleavage rate": "0.00615 ± 0.0038"}, {"sequence": "UCCUGGAUGUGCUCGCAUAGUAUUUAGUUA", "pre-steady-state target cleavage rate": "0.00512 ± 0.0021"}, {"sequence": "UCCUCCUACAGCUAGCAUAGAAUUUAGUUA", "pre-steady-state target cleavage rate": "0.00325 ± 0.0019"}, {"sequence": "UCCUGGAUGUCGAACGUAUCAAUAUAGUUA", "pre-steady-state target cleavage rate": "< 0.0001"}, {"sequence": "UCCUCCUACAGCUUGGAUAGUAUUUUGUUA", "pre-steady-state target cleavage rate": "0.00565 ± 0.0022"}, {"sequence": "UCCUGGUACAGCUUGCAUAGUAUUUAGUGA", "pre-steady-state target cleavage rate": "0.00447 ± 0.0018"}, {"sequence": "UCCUGGAUGUCCUUGCAUAGUAUUUAGUUC [g2:g19:cont:t1C]", "pre-steady-state target cleavage rate": "0.00867 ± 0.0028"}, {"sequence": "UCCUGGAUCUGCUUGCUUAGUAUUUAGUUA", "pre-steady-state target cleavage rate": "0.0931 ± 0.028"}, {"sequence": "UCCUGCAACAGCUUGCAUAGUAUUUAGAUA", "pre-steady-state target cleavage rate": "0.00372 ± 0.002"}, {"sequence": "UCCUGGAACAGGUAGCAUAGUAUUUAGUUA", "pre-steady-state target cleavage rate": "0.00892 ± 0.0028"}, {"sequence": "UCCUGGAUGUGCAUGCAUAGUAUUUAGAAA", "pre-steady-state target cleavage rate": "0.00304 ± 0.0022"}, {"sequence": "UCCUGGUACAGCUUCCAUAGUAUUUAGAUA", "pre-steady-state target cleavage rate": "0.00221 ± 0.0016"}, {"sequence": "UCCUGGAUGAGCUAGCAUAGUAAUUAGUUA", "pre-steady-state target cleavage rate": "0.00293 ± 0.0021"}, {"sequence": "UCCUGGUACAGGUAGCAUAGUAUUUAGUUA", "pre-steady-state target cleavage rate": "0.00853 ± 0.0036"}]}]}
